Assay results from article PMC11574364.

biological target: SLTM (Homo sapiens, UniProt Q9NWH9); experiment: protein domain microarray probed with biotinylated miRNA; Domain array: 20 mM Tris-HCl pH 7.4, 200 mM KCl, 0.2 mM EDTA, 0.05% NP40, 2 ug/ul heparin, overnight 4 C. ORF array: PBS pH 7.0 with RNase inhibitor, 100 ng RNA; high values mean tight binding; settings: ssRNA
Sequence (Q9NWH9 360-485): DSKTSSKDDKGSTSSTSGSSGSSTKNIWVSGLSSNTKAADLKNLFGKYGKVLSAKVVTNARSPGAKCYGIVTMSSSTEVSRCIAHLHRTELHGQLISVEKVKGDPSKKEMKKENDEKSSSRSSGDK

Sequence | binding signal [fluorescence intensity]
UGAGGUAGUAGGUUGUAUGGUU | 141.8 ± 1.03
AGAGGUAGUAGGUUGCAUAGUU | 123
UGAGGUAGUAGGUUGUGUGGUU | 305 ± 14.8
UGAGGUAGUAGGUUGUAUAGUU | 57.9 ± 0.728
UAGCUUAUCAGACUGAUGUUGA | 33.6 ± 0.863
CAGUGCAAUGAUGAAAGGGCAU | 123 ± 2.81
